TRHR ag: activates the human TRH receptor. 360,000 compounds, 0.18% hits. P34981. activation, % at 2 µM. TRHR cells, calcium flux fluo-8, FDSS agonist mode
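Steps: seed TRHR cells overnight; add fluo-8 no-wash Ca dye, RT 30 min–1.5 h; record 10 s baseline; pin-transfer compounds; monitor fluorescence 1 cycle/s for the agonist window. Calcium increases flag candidate agonists.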
D1 PAM: potentiators of human D1 dopamine receptor. potentiation, % at 10 µM. AID 504651. P21728. HEK293 TREx D1 cells, calcium flux, dopamine EC20 potentiation. 360,000 compounds, 0.036% hits; in the data active means potentiation above about 30%
Target sequence (P21728 whole entry, looked up): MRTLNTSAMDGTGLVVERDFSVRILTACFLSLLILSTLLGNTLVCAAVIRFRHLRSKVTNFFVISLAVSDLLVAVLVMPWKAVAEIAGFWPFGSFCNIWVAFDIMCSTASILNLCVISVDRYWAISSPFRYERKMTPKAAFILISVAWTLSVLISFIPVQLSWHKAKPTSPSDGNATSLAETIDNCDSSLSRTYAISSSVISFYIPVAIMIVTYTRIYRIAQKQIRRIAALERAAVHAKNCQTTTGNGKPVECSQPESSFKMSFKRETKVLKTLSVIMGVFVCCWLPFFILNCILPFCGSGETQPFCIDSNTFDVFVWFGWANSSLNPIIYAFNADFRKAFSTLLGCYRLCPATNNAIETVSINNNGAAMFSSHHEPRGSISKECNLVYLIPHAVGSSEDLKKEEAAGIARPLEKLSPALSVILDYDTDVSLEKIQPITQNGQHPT
D1 antag: antagonists of human D1 dopamine receptor. P21728. AID 504652. 360,000 compounds, 3.2% hits. activity change, negative = inhibition, % at 10 µM. HEK293 TREx D1 cells, calcium flux, dopamine EC80; active compounds read low; in the data active means activity change below about -30%
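Compound effects on dopamine-evoked calcium signalling were measured in tetracycline-induced HEK293 Trex D1 cells. Dopamine at EC80 followed a 180 s compound pre-read, and fluorescence was tracked kinetically for 180 s more.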
Epigenetic derep: epigenetic control regulation, reporter derepression; 280,000 compounds, 0.2% hits; Potency, µM (highest dose often 53.9 µM), usual class: activators; AID 1865; murine LDR cells, GFP reporter derepression, 30 h; active means well fitted activation curve with a large enough effect; inconclusive means small, poorly fitted or top-dose-only effect; further: nearly all actives have a fitted effect of over 60% in size
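GFP-positive cell count by laser-scanning cytometry (objects 20–120 um) after 30 h, 37 C compound exposure of murine LDR cells; reporter is CMV-GFP integrated at a silenced locus, inducible by HDAC or DNMT inhibitors.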
D1 agonist: agonists of human D1 dopamine receptor; AID 504660; HEK293 T-REx D1 cells, calcium flux, agonist mode; 360,000 compounds, 1% hits; activation, % at 2 µM
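Tetracycline-induced HEK293 TREx D1 cells, force-coupled to calcium signalling, were dye-loaded with a no-wash calcium kit. Compound was pin-added after a 10 s baseline. Fluorescence was read kinetically at 1 cycle/s for 180 s, with calcium rises flagged as agonism.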
TRHR enhancer: allosterically enhances the human TRH receptor. TRHR cells, fluo-8 calcium fluorescence, EC20 TRH enhancement. 360,000 compounds, 0.66% hits. AID 493056. enhancement, % at 2 µM. P34981; in the data active means enhancement above about 30%
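TRHR-expressing cells loaded with fluo-8 calcium dye were read kinetically (ex 480/em 530) during compound addition, then stimulated with an EC20 of TRH (10 nM final). Enhancement of the Gq-mediated intracellular calcium response was scored.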
Of the large screens only hits and unclear results are named; the others gave an inactive call; ! = not confirmed by another sample. An excerpt weighted towards active compounds, which were near 4.6% of everything screened. Unless noted, no stated cut-off is given here; in the data, active means activation above about 30%; inactive means the rest.

Fc1ccc(NC(=S)N2CCCN(c3ccc(C(F)(F)F)cn3)CC2)c(F)c1	D1 antag -54
CCOc1ccccc1Nc1ncnc2c1cnn2-c1ccccc1	none
CCOc1ccc(Nc2ccc(S(=O)(=O)N3CCN(C)CC3)cc2[N+](=O)[O-])cc1OCC	none (no result: Epigenetic derep)
CCOc1ccc(C(=O)N2CCC(c3ccncc3)CC2)cc1	none
Cc1ccc(NC(=O)Nc2c(C)n(C)n(-c3ccccc3)c2=O)c(Cl)c1	none
CCCCNC(=O)/C(C#N)=C/c1ccc(F)cc1F	D1 antag -52.5
COc1ccc(C2=CC(c3ccc(F)cc3)n3nnnc3N2)cc1 (centres undefined)	none
CC(=O)Nc1cccc(NC(=O)c2cccc3cccnc23)c1	none (no result: Epigenetic derep)
COc1c(C)cc(S(=O)(=O)NCCc2c(C)[nH]c3ccccc23)c(C)c1C	none
CC(=O)N1CCc2c(sc3c2c(=O)n(-c2ccccc2C)c(=O)n3CC(=O)Nc2ccccc2)C1	TRHR enhancer 48.4
COc1ccc(/C=C\c2onc(C)c2S(=O)(=O)N2CCC(C(=O)Nc3ccc(F)cc3F)CC2)cc1	none
Cc1ccccc1-n1c(Cn2c(=O)sc3ccccc32)nnc1SCC(=O)N1CCOCC1	D1 antag -38 (no result: D1 PAM)
Cc1ccc(N2CCN(C(=O)c3c(C)oc4nc(C)nc(N5CCCC5)c34)CC2)c(C)c1	none
Cc1ccc2c(CC(=O)N(Cc3ccc(Cl)cc3)Cc3ccco3)coc2c1	D1 agonist 33
O=C(Nc1cccc2cccnc12)OCc1ccccc1	none (no result: Epigenetic derep)
CCCNC(=S)Nc1ccc2nc(-c3ccccn3)c(-c3ccccn3)nc2c1	D1 antag -37.2
FC(F)(F)c1cc(NC(=S)Nc2ccc3cc4ccccc4cc3c2)cc(C(F)(F)F)c1	none (no result: TRHR ag, D1 PAM, D1 antag, D1 agonist, TRHR enhancer)
COc1ccc(-n2ncc(C(=O)N3CCN(c4ccccn4)CC3)c2C2CCN(C(=O)OC(C)(C)C)CC2)cc1	none
O=Nc1c(O)[nH]c2ccc(F)cc12	none
CC1CCCC(NC(=O)C2CCCN2S(=O)(=O)c2cccc3nsnc23)C1C (centres undefined)	TRHR enhancer 36 (no result: D1 PAM)
O=C1C2CCCN2C(=O)N1CCCCN1CCN(c2ccc(F)cc2)CC1 (centres undefined)	D1 antag -33.5
CCC(=O)N1CCc2cc(CNC(=O)c3ccc(F)cc3)ccc21	none
O=c1[nH]c2cc(C(F)(F)F)c(N3CCOCC3)cc2n(CP(=O)(O)O)c1=O	none (no result: TRHR ag, D1 PAM, D1 antag, D1 agonist, TRHR enhancer)
CN(C)C(=O)c1ccc(NC(=O)c2cc(-c3ccco3)nc3ccccc23)cc1	none (no result: Epigenetic derep)
CC(=O)NCc1nc2cccnc2n1Cc1ccccc1	D1 antag -31.9
COc1ccc(NC(=O)C(CC(C)C)NS(=O)(=O)c2ccc3c(c2)oc(=O)n3C)cc1Cl (centres undefined)	none
COc1ccc(N(CC(=O)Nc2cccc(Cl)c2)S(=O)(=O)c2c(C)[nH]c(=O)[nH]c2=O)cc1	none
CN1CCN(S(=O)(=O)c2ccc(NC(=S)NC(=O)c3ccc(Cl)cc3)cc2)CC1	D1 antag -57, D1 agonist 30
Fc1ccccc1SCc1nnc(-c2ccccc2Br)o1	D1 antag -66
CCOC(=O)[C@H]1[C@H]2COc3ccc(Cl)cc3[C@@H]2N2C(=O)c3cc(F)ccc3NC(=O)[C@@]12C	D1 agonist 31.5 (no result: Epigenetic derep)
Cc1cc(Br)ccc1NCc1ccccn1	D1 antag -56.4
O=C(CN(C(=O)CNS(=O)(=O)c1ccc(F)cc1)c1ccccc1)NCc1ccco1	none (no result: Epigenetic derep)
Cn1c(/C(C#N)=C/c2ccccc2Br)nc2ccccc21	Epigenetic derep inconclusive
CCOc1ccccc1NC(=O)c1ccc(S(=O)(=O)N2CCCCC2)cc1	TRHR enhancer 32 (no result: Epigenetic derep)
Cc1ccc(NC(=O)CSc2nc3c(oc4ccccc43)c(=O)n2Cc2ccco2)cc1	none
Cc1cc(Br)ccc1NC(=O)CNC(=O)c1ccc(-n2cncn2)c([N+](=O)[O-])c1	none (no result: Epigenetic derep)
Cc1noc(C)c1COC(=O)c1ccccc1Sc1ccccc1C#N	D1 antag -38
CC1(C)CC2/C(CO)=C/C=C/[C@](C)(O)CC[C@]21O (some centres undefined)	none (no result: TRHR ag, D1 PAM, D1 antag, D1 agonist, TRHR enhancer)
COc1cccc(-n2c(COc3ccccc3C)nnc2SCC(=O)O)c1	D1 antag -32
Cc1cccc(NC(=O)CCNS(=O)(=O)c2ccc3c(c2)CCCC(=O)N3)c1C	none
OC(COc1ccc(Cl)cc1)CN1CCC(Cc2ccccc2)CC1 (centres undefined)	none (no result: Epigenetic derep)
CCC(=O)N1CCN(c2ccc(NC(=O)COc3ccccc3[N+](=O)[O-])cc2)CC1	D1 agonist 31
O=C(Nc1nc(-c2ccccc2)cs1)c1cccc(S(=O)(=O)N2CCN(Cc3ccccc3)CC2)c1	TRHR enhancer 37
CCC(=O)Nc1nc2n(n1)C(c1ccc(OC)cc1)C=C(c1ccccc1)N2 (centres undefined)	D1 agonist 69
O=C(O)c1ccc2c(c1)C(=O)N([C@@H](Cc1ccc(O)cc1)C(=O)O)C2=O	none (no result: Epigenetic derep)
CN1C(=O)C2(c3ccccc31)N(c1cccc(C(F)(F)F)c1)C(=O)CS2(=O)=O (centres undefined)	none
CCc1ccc(Nc2nnc(SCC(=O)N(C)C3CCS(=O)(=O)C3)s2)cc1 (centres undefined)	D1 antag -70
COc1ccc(C[C@H]2CN3C(=NC[C@@H]3Cc3ccc(O)cc3)N2C[C@H](C)NC(=O)c2ccc(C)c(Br)c2)cc1	D1 antag -42
COc1ccc(S(=O)(=O)N2CCN(Cc3cc(OC)c(O)c(OC)c3)CC2)cc1	none (no result: Epigenetic derep)
Nc1c(C(=O)Nc2ccc(F)c(F)c2)sc2nc(-c3ccncc3)ccc12	none
COc1ccc(N(C(=O)c2ccccc2)S(=O)(=O)c2ccc3c(c2)n(C)c(=O)n3C)cc1	none
Cc1coc2cc3oc(=O)c(CC(=O)NCc4cccc(Cl)c4)c(C)c3cc12	none
COc1ccc(C2NC(=O)C(C#N)=C(S)N2c2ccc(C)cc2)cc1OC (centres undefined)	Epigenetic derep inconclusive
CCOc1ccc(N(C)S(=O)(=O)c2ccc3[nH]cc(C(=O)NCc4ccccc4)c(=O)c3c2)cc1	TRHR enhancer 37
N#CCCCS(=O)(=O)c1ccccc1	none (no result: TRHR ag, D1 PAM, D1 antag, D1 agonist, TRHR enhancer)
Cc1cccc(-n2ccnc2SCC(=O)Nc2cccc3ccccc23)c1	none
COc1ccccc1OCCCCN1CCC(C)CC1	none (no result: Epigenetic derep)
Cc1cc2cc(C(c3nnnn3C3CCCC3)N(Cc3cccnc3)Cc3ccco3)c(=O)[nH]c2cc1C (centres undefined)	D1 antag -39
CC(=O)N1CCc2c(sc3nc(SCC(N)=O)n(-c4ccc(F)c(Cl)c4)c(=O)c23)C1	none
Cc1[nH]c2ccc(-c3nnc(SCC(=O)c4ccc(F)cc4)o3)cc2c1C	D1 antag -40
CCC(C(=O)O)n1ccc2cc(S(=O)(=O)N3CCCCC3)ccc21 (centres undefined)	none
COc1cccc(CNS(=O)(=O)c2cc3[nH]c(=O)c(=O)[nH]c3cc2C)c1	TRHR enhancer 31.3
Cc1ccc(C(C)C)cc1NC(=O)Nc1ccc([N+](=O)[O-])cc1	D1 antag -49
CCOC(=O)c1cnc2ccccc2c1Nc1cccc(OC)c1	D1 antag -35
O=C(Nc1ccccc1O)c1ccc(NC(=O)C2CC2)cc1	D1 antag -33 (no result: Epigenetic derep)

High-throughput results (PubChem BioAssay)
